Out of some 47,000 compounds screened, about 2,800 (6%) were called active. The entries come from a sample that favours actives as a whole. Values without a mark were called inactive. Rule as the data show it: active = z-score above about 3 (passing the limit was not always enough); inactive = the rest.
These compounds were tested against Endoribonuclease Dicer (Homo sapiens) (UniProt Q9UPY3) (assay: Dicer cleavage of pre-miR-21 blockers – biochemical, cat-ELCCA, chemiluminescence, primary screen (AID 1347074;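 also: plate controls were vehicle for no effect and no enzyme for full effect; higher signal means more uncleaved substrate so more Dicer inhibition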)). Conditions: cat-ELCCA pre-miR-21 Dicer processing, at 25 µM, stronger effect = higher value.
Endoribonuclease Dicer (Homo sapiens), sequence (Q9UPY3 whole entry, looked up): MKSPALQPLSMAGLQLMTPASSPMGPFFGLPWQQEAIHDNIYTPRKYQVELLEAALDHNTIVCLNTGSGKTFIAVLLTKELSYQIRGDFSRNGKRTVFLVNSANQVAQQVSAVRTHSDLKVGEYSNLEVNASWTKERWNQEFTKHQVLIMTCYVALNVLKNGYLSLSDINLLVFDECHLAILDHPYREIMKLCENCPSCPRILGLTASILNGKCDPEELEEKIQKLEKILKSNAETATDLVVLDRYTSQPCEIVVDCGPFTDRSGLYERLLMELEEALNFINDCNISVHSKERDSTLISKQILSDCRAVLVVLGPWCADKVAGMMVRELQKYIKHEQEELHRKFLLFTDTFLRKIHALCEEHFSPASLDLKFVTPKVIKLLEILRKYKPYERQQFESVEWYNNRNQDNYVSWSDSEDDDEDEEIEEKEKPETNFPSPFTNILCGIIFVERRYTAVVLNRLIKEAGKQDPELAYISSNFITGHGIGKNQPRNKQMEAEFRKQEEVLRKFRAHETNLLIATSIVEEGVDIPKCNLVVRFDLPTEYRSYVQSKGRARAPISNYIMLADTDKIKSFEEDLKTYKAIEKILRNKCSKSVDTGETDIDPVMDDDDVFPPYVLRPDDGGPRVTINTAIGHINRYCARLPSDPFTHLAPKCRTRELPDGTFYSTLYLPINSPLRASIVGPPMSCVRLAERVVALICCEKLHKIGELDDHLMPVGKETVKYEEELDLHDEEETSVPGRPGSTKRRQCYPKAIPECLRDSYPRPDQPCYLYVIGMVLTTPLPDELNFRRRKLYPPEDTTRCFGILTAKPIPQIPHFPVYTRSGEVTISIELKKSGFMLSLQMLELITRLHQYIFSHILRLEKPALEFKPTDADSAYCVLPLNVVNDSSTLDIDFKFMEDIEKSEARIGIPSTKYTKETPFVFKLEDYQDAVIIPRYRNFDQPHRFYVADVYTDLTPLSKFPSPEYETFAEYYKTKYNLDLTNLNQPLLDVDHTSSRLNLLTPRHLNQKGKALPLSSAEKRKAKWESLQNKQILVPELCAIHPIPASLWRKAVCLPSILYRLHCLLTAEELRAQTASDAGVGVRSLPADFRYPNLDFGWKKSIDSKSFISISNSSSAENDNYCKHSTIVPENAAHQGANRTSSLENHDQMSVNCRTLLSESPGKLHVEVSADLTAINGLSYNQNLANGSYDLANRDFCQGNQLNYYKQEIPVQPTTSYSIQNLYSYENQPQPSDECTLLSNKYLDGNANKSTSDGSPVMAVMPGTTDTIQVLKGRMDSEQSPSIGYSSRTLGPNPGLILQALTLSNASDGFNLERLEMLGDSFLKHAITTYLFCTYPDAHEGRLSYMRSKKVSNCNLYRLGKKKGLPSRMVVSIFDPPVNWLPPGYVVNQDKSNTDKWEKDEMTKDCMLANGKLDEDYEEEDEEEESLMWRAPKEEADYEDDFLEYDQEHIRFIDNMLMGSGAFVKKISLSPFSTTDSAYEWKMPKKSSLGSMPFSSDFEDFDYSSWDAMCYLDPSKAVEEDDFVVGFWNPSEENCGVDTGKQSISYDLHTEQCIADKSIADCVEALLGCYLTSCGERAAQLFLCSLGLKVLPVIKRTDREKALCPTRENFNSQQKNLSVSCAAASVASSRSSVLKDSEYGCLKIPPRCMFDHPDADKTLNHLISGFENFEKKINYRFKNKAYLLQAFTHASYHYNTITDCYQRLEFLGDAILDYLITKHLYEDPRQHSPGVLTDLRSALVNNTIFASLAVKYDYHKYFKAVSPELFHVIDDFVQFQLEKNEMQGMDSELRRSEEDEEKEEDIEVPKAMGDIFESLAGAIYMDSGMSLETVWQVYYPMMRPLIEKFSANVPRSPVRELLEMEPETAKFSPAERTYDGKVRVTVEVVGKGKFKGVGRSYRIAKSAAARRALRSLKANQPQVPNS

For `CCOc1c(Br)cc(CNCCc2c[nH]c3ccccc23)cc1OC`, the z-score was 6.45 (active).

Going from `CC[N+]1(C)CCCC(OC(=O)C(O)(c2ccccc2)c2ccccc2)C1` (stereo not given) to `Fc1ccccc1CN1CCN(Cc2ccc3c(c2)OCO3)CC1`, the z-score falls from -0.07 to -0.5.

Going from `CN(C)C(=O)Oc1nnc(SCCS(=O)(=O)c2ccc(F)cc2)n1C1CC1` to `Cc1cccc(-c2nc(C)cc(OC(=O)N(C)C)n2)c1`, the z-score rises from -1.56 to -0.47.
